Results taken from the supplement of paper PMC6897291.

Tests used:
[1] = test system: U-2932; assay: growth inhibition by drug alone (1 - RLU/untreated control) (fraction); higher = stronger inhibition; settings: 177Lu-lilotomab satetraxetan 0 ug/ml
In short: (§1)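 Plates pre-printed with the Selleck Cambridge Cancer Compound library at 10/100 nM (RIVA) or 10/1,000 nM (U-2932) received 3,000 cells/well. These cells had been washed after 18 h untreated or with a radiolabelled anti-CD37 antibody conjugate (~600 MBq/mg; 0.5 µg/ml RIVA, 1 µg/ml U-2932). Growth inhibition was obtained from RealTime-Glo luminescence in relation to untreated no-drug wells. Each daily read from day 3, taken after 1 h at 37°C, was converted as 1 − RLU/mean of 48 such wells per plate.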

[2] = test system: RIVA; assay: as above; settings: 177Lu-lilotomab satetraxetan 0 ug/ml
In short: as §1

[3] = test system: U-2932; assay: growth inhibition by drug plus 177Lu-lilotomab satetraxetan (1 - RLU/untreated control) (fraction); higher = stronger inhibition; settings: 177Lu-lilotomab satetraxetan 1 ug/ml
In short: as §1

[4] = test system: RIVA; assay: as above; settings: 177Lu-lilotomab satetraxetan 0.5 ug/ml
In short: as §1

Row | Compound | growth inhibition by drug alone ([1]; 10 nM, time (day): 3) | growth inhibition by drug alone ([1]; 10 nM, time (day): 4) | growth inhibition by drug alone ([1]; 10 nM, time (day): 5) | growth inhibition by drug alone ([1]; 10 nM, time (day): 6) | growth inhibition by drug alone ([1]; 1000 nM, time (day): 3) | growth inhibition by drug alone ([1]; 1000 nM, time (day): 4) | growth inhibition by drug alone ([1]; 1000 nM, time (day): 5) | growth inhibition by drug alone ([1]; 1000 nM, time (day): 6) | growth inhibition by drug alone ([2]; 10 nM, time (day): 3) | growth inhibition by drug alone ([2]; 10 nM, time (day): 4) | growth inhibition by drug alone ([2]; 10 nM, time (day): 5) | growth inhibition by drug alone ([2]; 10 nM, time (day): 6) | growth inhibition by drug alone ([2]; 100 nM, time (day): 3) | growth inhibition by drug alone ([2]; 100 nM, time (day): 4) | growth inhibition by drug alone ([2]; 100 nM, time (day): 5) | growth inhibition by drug alone ([2]; 100 nM, time (day): 6) | growth inhibition by drug plus 177Lu-lilotomab satetraxetan ([3]; 10 nM, time (day): 3) | growth inhibition by drug plus 177Lu-lilotomab satetraxetan ([3]; 10 nM, time (day): 4) | growth inhibition by drug plus 177Lu-lilotomab satetraxetan ([3]; 10 nM, time (day): 5) | growth inhibition by drug plus 177Lu-lilotomab satetraxetan ([3]; 10 nM, time (day): 6) | growth inhibition by drug plus 177Lu-lilotomab satetraxetan ([3]; 1000 nM, time (day): 3) | growth inhibition by drug plus 177Lu-lilotomab satetraxetan ([3]; 1000 nM, time (day): 4) | growth inhibition by drug plus 177Lu-lilotomab satetraxetan ([3]; 1000 nM, time (day): 5) | growth inhibition by drug plus 177Lu-lilotomab satetraxetan ([3]; 1000 nM, time (day): 6) | growth inhibition by drug plus 177Lu-lilotomab satetraxetan ([4]; 10 nM, time (day): 3) | growth inhibition by drug plus 177Lu-lilotomab satetraxetan ([4]; 10 nM, time (day): 4) | growth inhibition by drug plus 177Lu-lilotomab satetraxetan ([4]; 10 nM, time (day): 5) | growth inhibition by drug plus 177Lu-lilotomab satetraxetan ([4]; 10 nM, time (day): 6) | growth inhibition by drug plus 177Lu-lilotomab satetraxetan ([4]; 100 nM, time (day): 3) | growth inhibition by drug plus 177Lu-lilotomab satetraxetan ([4]; 100 nM, time (day): 4) | growth inhibition by drug plus 177Lu-lilotomab satetraxetan ([4]; 100 nM, time (day): 5) | growth inhibition by drug plus 177Lu-lilotomab satetraxetan ([4]; 100 nM, time (day): 6)
1 | c1ccc2c(-c3cnn4cc(-c5ccc(N6CCNCC6)cc5)cnc34)ccnc2c1 | -0.114 | -0.118 | -0.0883 | 0.0163 | -0.0225 | -0.0275 | -0.0302 | 0.125 | -0.24 | -0.273 | -0.265 | -0.249 | -0.167 | -0.254 | -0.224 | -0.213 | -0.113 | -0.0441 | 0.0116 | 0.0932 | -0.0291 | -0.0174 | 0.0152 | 0.209 | 0.399 | 0.521 | 0.544 | 0.537 | 0.307 | 0.408 | 0.431 | 0.436
2 | Cc1c(C(=O)Nc2ccc(N3C[C@@H](C)O[C@@H](C)C3)nc2)cccc1-c1ccc(OC(F)(F)F)cc1 [LDE225 (NVP-LDE225, Erismodegib)] | 0.0297 | 0.0258 | -0.0417 | -0.121 | -0.0141 | 0.0478 | 0.023 | -0.177 | -0.0165 | -0.00347 | -0.0773 | -0.419 | -0.213 | -0.137 | -0.143 | -0.258 | 0.00969 | 0.0196 | 0.033 | 0.15 | -0.0204 | 0.153 | 0.159 | 0.189 | 0.366 | 0.504 | 0.517 | 0.547 | 0.384 | 0.483 | 0.482 | 0.47
3 | Cc1ccc(C(=O)N(CCCN)[C@@H](c2oc3cc(Cl)ccc3c(=O)c2Cc2ccccc2)C(C)C)cc1 | 0.962 | 0.968 | 0.974 | 0.977 | 0.962 | 0.97 | 0.976 | 0.98 | 0.945 | 0.955 | 0.965 | 0.967 | 0.918 | 0.938 | 0.95 | 0.957 | 0.964 | 0.974 | 0.981 | 0.984 | 0.968 | 0.976 | 0.982 | 0.985 | 0.963 | 0.976 | 0.981 | 0.985 | 0.953 | 0.973 | 0.979 | 0.981
